Among the test systems are DU-145 prostate; K-562 leukemia; MALME-3M melanoma; MDA-MB-231 breast; RXF 393 renal; SF-268 CNS; SF-295 CNS; SF-539 CNS; UACC-257 melanoma; M14 melanoma.
Holding throughout (assay): NCI-60 one-dose screen, 48 h (100 = growth as untreated, 0 = no growth, -100 = all killed)
What all share (conditions): 10 µM unless noted

Eleven molecules from PubChem BioAssay (NCI) can be followed below.

Several values for one entry are separate records, joined by “and”; a condition that tells them apart may be missing. Identical values can stand only once. About 83,000 compounds went through this panel and 20% of them were active in at least one assay; those are over-represented in the sample as a whole.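 Cell lines were cultured in 96-well plates, exposed to a single compound concentration, and assessed for percent growth 48 hours later.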 Values without a mark were called inactive. Activity calls are given as the source filed them. The calls were made as follows: active = growth percent below 10; inactive = the rest.

As to `COc1cc(C(=O)c2ccccc2C(=O)O)c(OC)c2c1CCCC2`, the growth in the test with DU-145 prostate was 99% and 106%; with K-562 leukemia it was 85.7% and 84.7%; in the test on MALME-3M melanoma, 90.5% and 97.3%; in the test on MDA-MB-231 breast, 87.8% and 101%; in the test on RXF 393 renal it was 107% and 100%; in the test on SF-268 CNS it was 92.5% and 101%. Further, the growth is 97% and 102% in the test with SF-295 CNS; 97.3% and 103% in the test with SF-539 CNS; 95.9% and 99.5% in the test with UACC-257 melanoma; 94.4% and 97.6% in the test with M14 melanoma.
Regarding `Cn1cc(-c2csc(-c3c[nH]c4ccc(F)cc34)n2)c2cnccc21`, the growth in the test on DU-145 prostate was -19.6% (active); with K-562 leukemia, -55.4% (active); in the test with MALME-3M melanoma, -94.9% (active); in the test with MDA-MB-231 breast, -66.7% (active); in the test on RXF 393 renal it was -90.8% (active); with SF-268 CNS, -25.4% (active). Besides, the growth in the test with SF-295 CNS was -75.4% (active); in the test on SF-539 CNS, -93.7% (active); with UACC-257 melanoma, -68.6% (active); in the test with M14 melanoma, -87% (active).
On to `Oc1ccccc1C=Nc1ccc(N2CCN(c3ccccc3)CC2)cc1`, for which the growth with DU-145 prostate was 104%; in the test with K-562 leukemia it was 80.7%; in the test with MALME-3M melanoma, 114%; in the test on MDA-MB-231 breast, 100%; in the test on RXF 393 renal, 97.7%; in the test with SF-268 CNS it was 99.2%. Besides, the growth with SF-295 CNS is 103%; in the test on SF-539 CNS it was 77.2%; in the test with UACC-257 melanoma, 97%; in the test on M14 melanoma it was 96.3%.
For the molecule `CC1=CC(C)(C)NC(=S)N1c1ccc(Cl)cc1`, the growth was 105% and 110% in the test with DU-145 prostate; 97.7% and 92.6% in the test on K-562 leukemia; 99.7% in the test with MALME-3M melanoma; 101% and 99.3% in the test on MDA-MB-231 breast; 104% and 121% in the test with RXF 393 renal; 101% and 100% in the test with SF-268 CNS. For the same molecule, the growth is 101% and 111% in the test on SF-295 CNS; 98.7% and 106% in the test on SF-539 CNS; 98.6% and 105% in the test with UACC-257 melanoma; 102% and 95% in the test with M14 melanoma.
Turning to `Clc1cccc(Nc2ncnc3ccc(-c4cncc(-n5cnnn5)c4)cc23)c1`, the growth is 43.5% with DU-145 prostate; 71.5% in the test with K-562 leukemia; 88.2% in the test on MALME-3M melanoma; 67.3% in the test on MDA-MB-231 breast; 48.4% in the test on RXF 393 renal; 70.6% in the test on SF-268 CNS. Further, the growth in the test on SF-295 CNS was 76.9%; in the test with SF-539 CNS, 87.3%; with UACC-257 melanoma it was 92.9%; in the test on M14 melanoma, 53.2%.
For `CN1CCCc2cc(/C=C3\SC(=S)N(C(Cc4ccc(O)cc4)C(=O)O)C3=O)ccc21` (stereo not given), the growth is 104% with DU-145 prostate; 91.3% with K-562 leukemia; 88.9% with MALME-3M melanoma; 96.1% with MDA-MB-231 breast; 99.4% in the test on RXF 393 renal; 97.2% in the test with SF-268 CNS. The growth with SF-295 CNS is 98.2%; in the test with SF-539 CNS, 102%; in the test with UACC-257 melanoma it was 99.6%; with M14 melanoma, 101%.
For the molecule `COc1cc(Cl)cc(-c2nn(C(=O)NS(=O)(=O)c3ccc(Cl)cc3)cc2-c2ccncc2)c1`, the growth in the test with DU-145 prostate is 83.8%; in the test with K-562 leukemia it was 82.2%; in the test with MALME-3M melanoma it was 78.1%; with MDA-MB-231 breast, 56.8%; in the test with RXF 393 renal, 71.2%; in the test with SF-268 CNS, 67.5%. The growth with SF-295 CNS was 90.6%; in the test on SF-539 CNS, 39.6%; with UACC-257 melanoma, 113%; in the test with M14 melanoma, 72.7%.
As to `Cc1cc(N2CCCCC2)nc(NCc2cc(Nc3ccnc4cc(Cl)ccc34)ccc2F)n1`, the growth is -1.6% (active) in the test with DU-145 prostate; -31.4% (active) in the test on K-562 leukemia; -75% (active) in the test with MALME-3M melanoma; -73.3% (active) in the test on MDA-MB-231 breast; -66.2% (active) in the test on RXF 393 renal; -17.2% (active) in the test on SF-268 CNS. The growth in the test with SF-295 CNS was -84.5% (active); with SF-539 CNS it was -77.7% (active); with UACC-257 melanoma, -64.4% (active); in the test with M14 melanoma, -67.8% (active).
With `Clc1ccc2c(NCCN3CCN(c4ccnc(N5CCCC5)n4)CC3)ccnc2c1`, the growth is 58.1% in the test on DU-145 prostate; 0.171% (active) in the test on K-562 leukemia; -43.3% (active) in the test on MALME-3M melanoma; 4.01% (active) in the test with MDA-MB-231 breast; -59.2% (active) in the test on RXF 393 renal; 33% in the test on SF-268 CNS. Also, the growth with SF-295 CNS is 52.9%; with SF-539 CNS, -63.1% (active); in the test with UACC-257 melanoma, -62% (active); with M14 melanoma it was -55.7% (active).
For the molecule `BrC1=C(Br)C(Br)(Br)C(Br)=C1Br`, the growth in the test with DU-145 prostate was 106%; in the test on K-562 leukemia it was 32.9%; in the test with MALME-3M melanoma it was 106%; in the test on MDA-MB-231 breast it was 73.7%; in the test on RXF 393 renal, 75.1%; in the test on SF-268 CNS, 97.8%. Further, the growth with SF-295 CNS was 113%; in the test with SF-539 CNS, 82.2%; with UACC-257 melanoma, 84.7%; in the test with M14 melanoma it was 65.2%.
In the case of `Cc1ccc(-c2nc3nc(-c4ccccc4)nc(N4CCN(S(=O)(=O)c5ccccc5)CC4)c3o2)cc1`, the growth with DU-145 prostate was 96.6%; in the test on K-562 leukemia, 97.7%; in the test with MALME-3M melanoma, 84.2%; in the test with MDA-MB-231 breast, 72.4%; with RXF 393 renal, 66.3%; with SF-268 CNS it was 66.8%. Besides, the growth was 74.7% in the test with SF-295 CNS, 52.5% with SF-539 CNS, 99% in the test with UACC-257 melanoma and 96.7% in the test on M14 melanoma.
